Measured values taken from PubChem BioAssay AID492963 (The Scripps Research Institute Molecular Screening Center, 2010).
The whole screen tested about 1,100 compounds, of which about 420 (38%) were called active. The list is a sample of the results. A number with no mark means an inactive call. Cut-off read from the data, not from the text of the source: active = inhibition above about 29%; inactive = the rest.

biological target: Orexin/Hypocretin receptor type 1 (Homo sapiens) (UniProt O43613); test: HCRTR1 blockers, calcium flux retest – fluorescence, CHO/OX1R cells, Fluo-8 calcium, orexin A, confirmation (AID 492963); details: orexin A calcium Fluo-8 fluorescence, at 5 µM, stronger effect = higher value;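 note: 0% = agonist challenge alone and 100% = reference antagonist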
Sequence (O43613 whole entry, looked up): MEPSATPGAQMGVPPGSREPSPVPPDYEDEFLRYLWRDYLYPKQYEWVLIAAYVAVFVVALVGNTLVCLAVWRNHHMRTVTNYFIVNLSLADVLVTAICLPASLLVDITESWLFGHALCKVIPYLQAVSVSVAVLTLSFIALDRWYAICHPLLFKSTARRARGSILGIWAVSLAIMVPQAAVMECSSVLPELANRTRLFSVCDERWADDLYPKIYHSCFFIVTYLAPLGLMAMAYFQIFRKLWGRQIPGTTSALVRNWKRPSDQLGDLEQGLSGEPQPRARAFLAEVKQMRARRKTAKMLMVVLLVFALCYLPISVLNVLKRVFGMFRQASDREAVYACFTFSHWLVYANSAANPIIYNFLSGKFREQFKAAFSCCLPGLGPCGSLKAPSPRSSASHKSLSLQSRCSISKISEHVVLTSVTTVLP

SMILES	inhibition
CCCN(CC(=O)Nc1ccccc1OC)C(=O)CCC(=O)c1ccc(F)cc1	1.45%
Cn1c(N)c(C(=O)COC(=O)c2ccc3ccccc3c2)c(=O)n(C)c1=O	30.5% (active)
COc1cccc(C(=O)NC(=O)Nc2nc(C)cc(C(F)(F)F)n2)c1	35% (active)
O=C(N/N=C/c1c(Cl)[nH]c2ccccc12)c1sc2ccccc2c1Cl	79% (active)
S=c1[nH]nc(-c2cc(-c3ccccc3)n[nH]2)n1/N=C/c1c2ccccc2cc2ccccc12	38.1% (active)
Cc1ccc(S(=O)(=O)N2CCN(c3ncnc4ccccc34)CC2)cc1	15%
Cc1ccccc1S(=O)(=O)N1[C@@H](c2cccc(Cl)c2)C(C(=O)O)=CC[C@H]1c1ccc(Cl)cc1	43.3% (active)
CC(=O)Nc1cccc(OCC(=O)/C=C2\N(C)c3ccccc3C2(C)C)c1	15.6%
CC1CCCN(CC(O)COCc2ccccc2)C1 (stereo not given)	5.05%
CCOc1cc(/C=C(\C#N)c2nc(-c3cccs3)c(NC(C)=O)s2)ccc1O	18%
CN(c1ccccc1)S(=O)(=O)c1cccc(NC(=O)Cc2ccc(Cl)cc2)c1	26%
Cc1cc(C)cc(NC(=O)C2CCCN2S(=O)(=O)c2cccc3cccnc23)c1 (stereo not given)	62.9% (active)
O=C(Cn1[nH]c(=O)c2ccccc2c1=O)Nc1cccc(-c2nnc3n2CCCCC3)c1	24.9%
COc1ccc(N2CC(C(=O)NCCN3C(=O)S/C(=C\c4cccnc4)C3=O)CC2=O)c(OC)c1 (stereo not given)	26.6%
Cc1cccc(NS(=O)(=O)c2cccc(C(=O)NNC(=O)c3ccccc3O)c2)c1	14.2%
O=C(Nc1cccc2cccnc12)c1cccc(N2C(=O)CCC2=O)c1	33.2% (active)
Cc1cc(-c2ccc(C)c(S(=O)(=O)NC(C)Cc3ccco3)c2)on1 (stereo not given)	0.43%
CCCCC(=O)NNC(=S)NC(=O)C(c1ccccc1)c1ccccc1	58.6% (active)
C=CCn1c(SCC(=O)Nc2nc3ccccc3s2)nnc1-c1ccccc1O	48% (active)
N/C(=N\OC(=O)Nc1ccc(Cl)c(Cl)c1)c1ncc(C(F)(F)F)cc1Cl	29% (active)

SMILES	inhibition
CC1(C)C2CC=C(/C=N/NC(=O)C3CC3)C1C2 (stereo not given)	-24.5%
COc1ccc2[nH]cc(/C=C(/C#N)S(=O)(=O)c3ccccc3)c2c1	8.34%
O=C(NC(Cc1c[nH]c2ccccc12)C(=O)N/N=C/c1ccc(Br)cc1)c1cccs1 (stereo not given)	55.8% (active)
CCOc1ccc(CCNC(=O)C(CC)n2nc(C)n3c(cc4sccc43)c2=O)cc1OCC (stereo not given)	25.3%
Cc1cccc(NC(=O)Nc2cccc(Oc3c(F)c(F)c(F)c(F)c3F)c2)c1	12.1%
COc1ccc2sc(-c3ccc(N(C)C)cc3)c(C#CCO)c2c1	25.9%
O=C(OC1CCOC1=O)c1ccc(-c2nc3ccccc3s2)s1 (stereo not given)	43.4% (active)
O=C1c2ccccc2S(=O)(=O)N1CC(O)Cn1c2ccccc2c2ccccc21 (stereo not given)	29.4% (active)
CCOC(=O)N1CCN(c2cc(C)c([N+](=O)[O-])cc2F)CC1	17.3%
CCOC(=O)c1cccc(NC(=O)CN(c2ccc(C)cc2)S(=O)(=O)c2c(C)noc2C)c1	5.21%
Cc1ccc2c(C)c(C(=O)N(C)CCC3CCCCO3)oc2c1C (stereo not given)	-17.4%
CC(Oc1ccc2ccccc2c1)C(=O)NNC(=S)NC(=O)c1ccco1 (stereo not given)	5.25%
NC(=O)C1=C[C@@H](c2ccc3c(c2)OCO3)C[C@@H](OCCCCO)O1	1.6%
CCOc1ccc(/C=C/C(=O)OCC(=O)c2ccccc2OC)cc1OC	36.1% (active)
O=C(CCCN1CCc2[nH]c3ccc(F)cc3c2C1)c1ccc(F)cc1	26.4%
N#CC(=C1SC=CS1)c1nc(-c2ccccc2)cs1	87.3% (active)
CCCc1nc2c(c(=O)c3ccccc3n2C)c(=O)n1C1CCCCCC1	9.14%
COCc1c(C(=O)OCC(=O)Nc2ccc(OC(F)F)cc2)oc2ccccc12	26.3%
c1coc(CNc2ncnc3ccccc23)c1	24.7%
O=C(Nc1cccc(NC(=O)N2CCN(c3ccccc3)CC2)c1)N1CCN(c2ccccc2)CC1	37.3% (active)
